ALR H2O2 inh: human ALR oxidase inhibition via reduced H2O2; purified ALR, DTT oxidation, H2O2 HRP-luminol luminescence; inhibition, % (no concentration beside the values); actives 3.8% (n = 290,000);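 active = mean replicate inhibition above about 79%, with every replicate also reaching it, limit read from the data; inconclusive = only one of the two criteria met; inactive = mean below limit and not every replicate reaching it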
PABP polyA inh: PABP-poly(A) binding inhibition. P11940. PABP-poly(A) RNA binding, fluorescence polarization. inhibition, % at 35 µM. actives 1% (n = 290,000);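 note: calls also rest on retests at 20 µM and on dose response follow-up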
Target sequence (P11940 whole entry, looked up): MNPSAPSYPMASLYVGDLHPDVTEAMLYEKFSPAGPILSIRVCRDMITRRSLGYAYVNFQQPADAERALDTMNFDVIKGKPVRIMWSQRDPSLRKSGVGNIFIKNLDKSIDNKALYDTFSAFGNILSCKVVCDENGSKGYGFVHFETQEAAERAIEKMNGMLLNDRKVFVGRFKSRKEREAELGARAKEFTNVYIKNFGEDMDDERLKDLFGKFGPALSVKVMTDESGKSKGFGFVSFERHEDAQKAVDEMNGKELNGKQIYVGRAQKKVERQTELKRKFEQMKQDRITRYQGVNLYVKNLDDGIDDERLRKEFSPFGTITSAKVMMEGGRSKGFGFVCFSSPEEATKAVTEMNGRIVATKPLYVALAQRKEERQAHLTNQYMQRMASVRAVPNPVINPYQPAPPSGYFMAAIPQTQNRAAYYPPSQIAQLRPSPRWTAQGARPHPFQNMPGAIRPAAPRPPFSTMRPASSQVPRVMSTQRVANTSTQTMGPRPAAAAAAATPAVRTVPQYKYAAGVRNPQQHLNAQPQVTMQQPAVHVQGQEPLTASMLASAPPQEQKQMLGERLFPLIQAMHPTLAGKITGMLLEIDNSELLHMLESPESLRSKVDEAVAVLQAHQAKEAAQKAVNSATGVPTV
eIF4H inh: inhibitors of RNA binding by human eIF4H; actives 0.94% (n = 290,000); inhibition, % at 35 µM; eIF4H fluorescence polarization binding assay; AID 2012; Q15056;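 note: calls also rest on retests at 20 µM and on dose response follow-up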
Efflux pump inh: blocks antifungal efflux pumps in multiplex yeast assay | actives 0.44% (n = 330,000) | AID 485275 | S. cerevisiae Candida pump triplex, Nile Red efflux | inhibition, % at 10 µM;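 active = plate passing quality check with inhibition over a set limit, or well fluorescence over plate mean plus 4 SD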;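 note: Nile Red retained in pooled yeast measured as flow cytometry median fluorescence; 0% = buffer negative control and 100% = Enniatin B positive control; higher means more Nile Red kept so more efflux inhibition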
MLLE-PAM2 inh: inhibitors of microRNA-mediated deadenylation, human PABP1 MLLE binding; GST-MLLE / FITC-PAM2 fluorescence polarization; inhibition, % at 20 µM; P11940; actives 0.36% (n = 360,000); AID 588489; in the data active = inhibition above about 35%, passing the limit was not always enough;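 note: plate controls were DMSO wells with GST-MLLE for no effect and wells lacking GST-MLLE protein for full effect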
UBC9 SUMO inh: inhibitors of human SUMOylation (UBC9) | P63279 | HTRF SUMOylation assay, SAE1/SAE2 + UBC9, in vitro | inhibition, % at 35 µM | actives 0.36% (n = 290,000); in the data active = inhibition above about 50%, passing the limit was not always enough; inconclusive = no clear call, values can overlap the other calls
* = called active by the depositor; ? = inconclusive; . = no result shown; + = active, no number. Sampled rows, rich in hits. Any-hit rate of the full collection: about 4.7%. Unless noted, the rule behind the calls is not given here.

SMILES	ALR H2O2 inh	PABP polyA inh	eIF4H inh	Efflux pump inh	MLLE-PAM2 inh	UBC9 SUMO inh
CCCCCOc1ccc(C(=O)Nc2ccc(N3CCOCC3)cc2N2CCOCC2)cc1	-6	.	.	0	1	.
O=C(N/N=C/c1ccc(O)cc1)c1cc(C23CC4CC(CC(C4)C2)C3)[nH]n1	91*	0	-4	0	-6	-8
CCC1CC(C(=O)Nc2ccccc2)C(=O)O1 (stereo unspecified)	-4	.	.	0	2	.
COc1ccc(C(=O)N/C(=C/c2cccs2)c2nc3ccccc3[nH]2)cc1OC	-10	-11	2	0	4	-6
Cc1ccc(S(=O)(=O)NCc2ccc3c(c2)cc(C)n3C)cc1	-3	4.3*	58*	0	35	19
O=S(=O)(NCC(c1ccco1)N1CCc2ccccc21)c1ccccc1 (stereo unspecified)	97*	.	.	0	-4	.
O=C(NCc1ccco1)C1CC(=O)N(c2ccc(O)cc2)C1 (stereo unspecified)	99*	-1	-12	0	1	27
NC(N)=N/N=C/c1ccc(OS(=O)(=O)c2ccccc2)cc1	0	77	+	0	-14	-7
Cc1cc(NC(=O)C(Cl)Cl)cc2c1OCO2	.	.	.	.	-10	.
COc1ccc(Nc2n[nH]c(N)c2C(N)=O)cc1	99*	-1	-2	0	5	-6
O=C(N/N=C/c1c[nH]c2ccccc12)c1cccc(O)c1	24	6	-3	0	-7	13
COc1cc(OC)c(C(=O)Nc2cccc3ccccc23)cc1OC	-18	16	-9	0	3	-7
CSc1ccccc1NC(=O)CN(C)CC(=O)Nc1ccccc1N1CCOCC1	.	57	+	0	-5	7
Nc1ccc(N2CCCC2)c(S(=O)(=O)Nc2cccc(C(F)(F)F)c2)c1	18	.	.	0	7	.
CCOc1cc(S(=O)(=O)NCCCn2ccnc2)ccc1Cl	.	12	0	0	15	-8
Cc1cc(O)ccc1NS(=O)(=O)c1ccc2c3c(cccc13)C(=O)N2	99*	20	7	0	7	9
COCCN(C(=O)CSc1nnc(-c2ccccc2F)o1)c1c(N)n(Cc2ccccc2)c(=O)[nH]c1=O	.	.	.	.	-17	.
Cc1noc(C)c1NC(=O)Nc1ccc2c(c1)C(=O)N([C@H](C)CO)C[C@H](C)[C@H](CN(C)C)O2	0	.	.	0	22	.
O=C1CSC(c2cccc(F)c2)N1c1ccccc1 (stereo unspecified)	98*	9	-4	0	9	13
c1cnc2ccc(-c3ccc4ncccc4c3)cc2c1	-4	3	4	0	11	21
Cc1c(NS(=O)(=O)c2ccc(NCCN3CCOCC3)c([N+](=O)[O-])c2)c(=O)n(-c2ccccc2)n1C	-10	16	7	0	15	-10
C#CCN1C(=O)S/C(=C\c2ccc(-c3ccc(C(=O)O)cc3C)o2)C1=O	90*	72*	76*	0	4	32
Cc1onc(-c2ccccc2)c1C(=O)NNC(=S)NC(=O)/C=C/c1ccccc1	76*	3	12	0	13	-95
CCN1C(=O)CC(Sc2ccccc2C(=O)O)C1=O (stereo unspecified)	-7	12	-5	0	20	8
Cn1c2ccccc2c(=O)c2ccc(NCCc3cccs3)cc21	-4	.	.	1	146	.
SMILES	ALR H2O2 inh	PABP polyA inh	eIF4H inh	Efflux pump inh	MLLE-PAM2 inh	UBC9 SUMO inh
COc1ccc(/C=N/N=C2\CC3CCC2(C)C3(C)C)cc1O (stereo unspecified)	66	1	-2	0	8	1
O=C(CN1C(=O)CCC1=O)Nc1nc(-c2ccccn2)cs1	-22	8	11	0	-1	-7
COc1ccc(CNc2ccc(Br)cc2)cc1	98*	-15	6	0	16	-9
COc1cc(/C=C/C(=O)Nc2ccc(C(C)=O)cc2)cc(OC)c1OC	-6	32	-4	0	5	9
COC(=O)c1ccc(NC2c3ncccc3C(=O)N2Cc2cccs2)cc1 (stereo unspecified)	-15	-7	2	0	3	27
COc1ccc(N2C(=O)CC(Sc3n[nH]c(-c4ccccc4)n3)C2=O)cc1 (stereo unspecified)	99*	5	7	0	31	2
COc1ccc(OC)c(CCNC(=O)CS(=O)(=O)Cc2nc(-c3ccc(C)cc3)oc2C)c1	-8	-10	1	0	-8	26
CC(C)c1ccc(Nc2nc(Cl)nc(Cl)n2)cc1	.	2	-1	0	10	6
Cc1ccc(CN2C(=O)S/C(=C\c3ccccc3OCC(=O)O)C2=O)cc1	97*	2	3	0	13	25
COC(CN(C(=O)CCl)C(C(=O)NC1CCCCC1)c1ccc(C)cc1)OC (stereo unspecified)	97*	-9	0	0	-5	0
Cc1cc(Cl)ccc1NC(=O)COC(=O)c1c(C)noc1C	-2	.	.	0	12	.
CCCn1c(NCc2cccc(OC)c2OC)nc2ccccc21	98*	-11	-8	0	4	9
N#C/C(=N\Nc1ccccc1Cl)C(=O)c1ccccc1	.	5	-5	0	-6	14
CCOC(=S)SCC(=O)Nc1nccs1	88*	-8	-4	0	39	-4
Cc1cc(C)c(CN2CCN(C(=O)Cn3cnc4c(OCc5ccccc5)ncnc43)CC2)c(C)c1	.	.	.	0	-7	.
CCN(CC)c1ccc([C@H]2[C@@H]3CCCC[C@]3(O)CCN2CC(=O)NCc2ccco2)cc1	99*	-9	5	0	-4	14
O=C1CC(c2ccccc2)Cc2nc(N3CCc4ccccc4C3)ncc21 (stereo unspecified)	-17	-5	-10	0	56*	-17
COC(=O)Cc1ccc(NC(=O)c2ccc(Br)o2)cc1	-2	2	-2	0	8	-2
O=C(O)COc1ccccc1/C=C1\SC(=O)N(Cc2ccc(F)cc2)C1=O	98*	4	14	0	2	16
Cc1oc(-c2ccccc2F)nc1CS(=O)(=O)CC(=O)NC1CCCC1	37	-5	-6	0	-11	7
CC(C)C(=O)N1CCC1(C)C(=O)Nc1ccc(-n2cncn2)cc1 (stereo unspecified)	.	.	.	.	9	.
S=c1[nH]nc(-c2ccco2)n1/N=C/c1ccccn1	98*	-12	4	0	.	16
Cc1ccc(C)c(N2C(=N)S/C(=C\c3ccc(-c4ccccc4C(=O)O)o3)C2=O)c1	6	-8	44	0	-64	15
Nc1cc(S(=O)(=O)Nc2ccccc2Cl)ccc1N1CCCC1	99*	10	1	0	10	3
Cc1nonc1NC(=O)CSc1nc(CCC2CCCC2)nc2ccccc12	1	-2	7	0	-11	-33
CCOC(=O)c1sc(NC(=O)c2ccccc2)cc1C	-7	-8	-6	0	-8	-9
Cc1nc(-c2cccc(N)c2)cs1	99*	-17	-2	0	3	2
CCOC(=O)N1CCN(C(=O)CCCCCn2c(=S)[nH]c3ccsc3c2=O)CC1	93*	17	0	0	-16	-6
O=C(O)c1ccc(N/N=C/c2cc(Br)cs2)cc1	98*	7	2	0	-1	-4
